ADAM17 inh = ADAM17 inhibitors, primary screen, biochemical, QFRET. inhibition, % at 6.95 µM. hit rate 0.83% among 370,000. AID 720648, 2013. recombinant ADAM17, EDANS/DABCYL FRET peptide cleavage;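 active = inhibition above the mean of compounds lying between control limits plus 3 SD, set per campaign, cut at about 8.5% in these data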
Target sequence (P78536 215-824 limits assumed): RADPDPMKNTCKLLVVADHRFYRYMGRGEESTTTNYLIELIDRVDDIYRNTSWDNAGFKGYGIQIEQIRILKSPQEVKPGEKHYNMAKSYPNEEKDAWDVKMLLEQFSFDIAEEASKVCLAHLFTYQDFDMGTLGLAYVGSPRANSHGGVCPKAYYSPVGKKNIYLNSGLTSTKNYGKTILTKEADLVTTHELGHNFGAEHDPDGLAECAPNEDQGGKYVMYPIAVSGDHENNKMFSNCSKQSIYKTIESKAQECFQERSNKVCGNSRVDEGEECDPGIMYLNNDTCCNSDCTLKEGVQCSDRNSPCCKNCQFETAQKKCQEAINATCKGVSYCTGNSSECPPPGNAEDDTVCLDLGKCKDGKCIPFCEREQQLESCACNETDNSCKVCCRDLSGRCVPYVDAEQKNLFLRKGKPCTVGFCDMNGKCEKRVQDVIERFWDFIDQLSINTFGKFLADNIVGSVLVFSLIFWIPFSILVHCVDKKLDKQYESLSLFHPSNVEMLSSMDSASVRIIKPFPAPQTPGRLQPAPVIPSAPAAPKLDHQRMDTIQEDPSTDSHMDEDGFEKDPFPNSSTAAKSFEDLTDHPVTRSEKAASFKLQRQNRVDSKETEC
DSG3 Ab inh = inhibitors of pemphigus antibody binding to DSG3, primary screen, biochemical, bead-based, flow cytometry, scFv-GFP | binding (percent of control), % at 10 µM | DSG3-coupled beads, scFv-anti-DSG3-GFP binding; active compounds read low | Desmoglein-3 (Homo sapiens), P32926 | hit rate 0.48% among 310,000;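 active = binding more than 3 SD below its plate's average and above zero; inconclusive = below that plate limit but binding exactly zero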;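 note: hits lower antibody fragment binding to DSG3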
rCAG RNA binder = binders of r(CAG) RNA repeats, primary screen, biochemical, fluorescence | inhibition, % at 3 µM | hit rate 1.3% among 370,000 | r(CAG) RNA repeat, TO-PRO-1 dye displacement fluorescence;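 active = inhibition above the plate cutoff, the mean of all test compounds on that plate plus 3 SD, cut at about 35% in these data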;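 note: higher means more dye released from RNA so lower well fluorescence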
proKLK7 act = proKLK7 zymogen activators, primary screen, biochemical, fluorescence intensity; Kallikrein-7 (Homo sapiens), P49862; purified proKLK7, EDANS-DABCYL substrate fluorescence; 100% is mature enzyme control, 0% vehicle; activation, % at 7 µM; hit rate 0.9% among 370,000;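 active = activation above the mean of all tested compounds plus 3 SD, computed per campaign excluding outliers beyond control limits, cut at about 13% in these data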
MPTP inh = mitochondrial permeability transition pore inhibitors, primary screen, biochemical, isolated mouse mitochondria, absorbance. Ca2+ swelling absorbance, 30 min. inhibition, % at 10 µM. hit rate 1.4% among 360,000;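 active = inhibition of 50% or more, scaled per plate between neutral and stimulator controls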
ADAM10 inh = human ADAM10 inhibitors, primary screen, biochemical, QFRET, HTS | Disintegrin and metalloproteinase domain-containing protein 10 (Homo sapiens), O14672 | inhibition, % at 7 µM | hit rate 0.62% among 370,000 | recombinant ADAM10, EDANS/DABCYL FRET peptide cleavage, 3 h;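 active = inhibition above a per-campaign cutoff equal to the mean of compounds falling between control-based bounds plus 3 SD, cut at about 20% in these data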
Rh123 counter = fluorescence retest of MPTP screen hits in isolated mitochondria, single concentration | shares compounds with MPTP inh | membrane potential, Rhodamine 123 fluorescence | inhibition, % at 10 µM | hit rate 78% among 5,000; in the data active = inhibition above about 22%
MPTP abs DR = mitochondrial permeability transition pore inhibitors, dose response, biochemical, absorbance, uHTS hits; hit rate 58% among 780; AID 651561, 2012; IC50, µM; isolated mitochondria swelling; shares compounds with MPTP inh; in the data active = IC50 below about 20 µM
MPTP cs DR = fluorescent counter-screen in isolated mitochondria, dose response, counter-screen for MPTP inhibitor project, biochemical, fluorescence, uHTS hits; shares compounds with MPTP inh; isolated mitochondria counterscreen, fluorescence read-out; hit rate 49% among 780; AID 651564, 2012; IC50, µM; in the data active = IC50 below about 80 µM
Of the large screens only hits and unclear results are named; the others gave an inactive call (follow-up assays come after a bar, where shown). A selection: hits, their analogues and other compounds. The true share with any hit is near 4.7%.

COc1cccc(C(=O)NNC2=C(C(=O)C(F)(F)F)CCC2)c1	MPTP inh 62.6 | Rh123 counter 45.3
OC1CC2CCC(C1)N2CCCN1c2ccccc2Sc2ccc(Cl)cc21 (centres undefined)	MPTP inh 76 | Rh123 counter inactive | MPTP abs DR 4 | MPTP cs DR 74
Cc1ccc(NC(=S)Nc2cccc3ccccc23)cc1F	MPTP inh 64 | Rh123 counter 84
Fc1ccccc1CN1CCCN(C(=S)Nc2cccc(Cl)c2)C1	MPTP inh 92 | Rh123 counter 76
COC(=O)c1cc([N+](=O)[O-])c(C)c(C)n1	MPTP inh 54.3 | Rh123 counter inactive | MPTP abs DR inactive | MPTP cs DR inactive
S=C(NCc1ccccc1)NCc1cccc(Cl)c1	none (no result: DSG3 Ab inh)
OC(c1ccccc1)(c1ccccc1)C1CCN(CCCOc2ccc(-c3cncnc3)cc2)CC1	none (no result: DSG3 Ab inh, MPTP inh)
CCOc1ccc(NS(=O)(=O)c2cc(C(=O)N3CCCC3)ccc2Cl)cc1	DSG3 Ab inh inconclusive
CC(=O)N1CCN(S(=O)(=O)c2ccc3c(c2)oc(=O)n3C)CC1	none (no result: DSG3 Ab inh, MPTP inh)
C[C@H]1CN([C@@H](C)CO)C(=O)CCCn2nncc2CO[C@@H]1CN(C)Cc1ccc2cccnc2c1	none (no result: DSG3 Ab inh, MPTP inh)
Nn1c(SCC(=O)Nc2ccccc2-c2ccccc2)nnc1-c1cc(-c2ccc(Cl)cc2)n[nH]1	none (no result: DSG3 Ab inh, MPTP inh)
COc1ccc(C)cc1Nc1n[n+](-c2ccccc2)c(-c2c(OC)ccc3ccccc23)s1	MPTP inh 100 | Rh123 counter 105
Cc1ccc(C(=O)NCC(=O)NCC(=O)OCc2ccc(Oc3ccc([N+](=O)[O-])cc3)cc2)cc1	MPTP inh 51 | Rh123 counter 52
CC(C)(C)CC(C)(C)NC(=S)Nc1ccc(S(=O)(=O)N2CCOCC2)cc1	MPTP inh 100 | Rh123 counter 78
COC(=O)C1=C(C)N(Cc2ccccc2C(F)(F)F)C(=NCc2cccc(C(F)(F)F)c2)NC1CCc1ccccc1 (centres undefined)	none (no result: DSG3 Ab inh, MPTP inh)
C#CCOc1ccc(CNC[C@H]2O[C@@H](n3ccc(=O)[nH]c3=O)[C@H](O)[C@@H]2O)cc1	none (no result: DSG3 Ab inh)
Cc1cc(N2CCN(C)CC2)ccc1NC(=O)c1ccc(-c2ccc(Cl)cc2)o1	MPTP inh 54 | Rh123 counter inactive
CC(=O)c1cn(CCOc2ccccc2C)c2ccccc12	MPTP inh 96 | Rh123 counter 82
COCCNC(=O)C1CCCN(S(=O)(=O)c2ccc3c(c2)CC(C)N3C(=O)C2CC2)C1 (centres undefined)	none
O=S1(=O)c2cccc3cccc(c23)N1Cc1nnc(-c2ccccc2Br)o1	MPTP inh 76 | Rh123 counter 47
CN1CCc2c(sc(NC(=O)c3ccc(C(=O)c4ccccc4)cc3)c2C(N)=O)C1	none
COC(=O)[C@@]12C[C@@H](CC(=O)NCc3ccccc3)C(=O)N(Cc3ccc4c(c3)OCO4)C1=CCC(C)(C)C2	none (no result: DSG3 Ab inh)
Cc1ccc(-n2cc(CNCCCn3ccnc3C)c(-c3ccc(F)cc3)n2)cc1	MPTP inh 60 | Rh123 counter inactive
COc1ccccc1C(=O)O[C@H]1[C@H](Cc2ccccc2)NS(=O)(=O)[C@H]2C[C@@H]3C=C[C@]12O3	none
Cc1nc(Nc2ccccc2)[nH]c(=O)c1CCC(C)C	MPTP inh 57 | Rh123 counter 58
COc1cc(C)c(NC(=S)Nc2ccc(C)c(Cl)c2)cc1OC	MPTP inh 60.9 | Rh123 counter 76.8
CCOC(=O)N1CCN(C(=O)C(CC(C)C)NS(=O)(=O)c2ccc(C)cc2)CC1 (centres undefined)	none
Cc1ccccc1-n1c(SC/C(O)=C(\C#N)c2nc3ccccc3[nH]2)nnc1-c1ccncc1	none
Cc1cccc(C(=O)Oc2ccccc2/C=N/Nc2ccc([N+](=O)[O-])cc2)c1	MPTP inh 67 | Rh123 counter 78
S=C(NCc1ccncc1)Nc1ccc(Cl)c(Cl)c1	MPTP inh 88 | Rh123 counter 92
Cc1cc(C(=O)CSc2nnc(-c3cccs3)o2)c(C)n1-c1ccccc1	MPTP inh 51.5 | Rh123 counter 45.4
O=C(Nc1ccc(F)c(F)c1)c1cnc(-c2ccccc2)nc1-c1ccccc1	MPTP inh 72 | Rh123 counter inactive | MPTP abs DR inactive | MPTP cs DR 7
O=C(Nc1ccccc1F)Nc1ccccc1F	none
Nc1ccc(C=C2C=Cc3ccccc32)cc1	none
Oc1c(N=Nc2ccccn2)ccc2ccccc12	MPTP inh 53.7 | Rh123 counter inactive
CC(C)(CNC(=S)NCCc1ccccc1)CNC(=S)NCCc1ccccc1	MPTP inh 80 | Rh123 counter 85
COc1ccc(CNC(=O)OC2CC3CC2[C@H]2CCCCN2C3)cc1 (some centres undefined)	none (no result: DSG3 Ab inh, MPTP inh)
CC1(OC(=O)CCc2ccccc2)C(=O)C=C2C=C(c3ccc(C#N)cc3)N(Cc3ccccc3)C=C2C1=O (centres undefined)	none
COc1ccc(S[C@]2(C(=O)N(C)C)CC(=O)N(C(=O)/C=C/c3ccccc3)[C@@H]2c2ccc(OC)cc2)cc1	none (no result: DSG3 Ab inh, MPTP inh)
Cc1cc(F)ccc1S(=O)(=O)Nc1ccccc1C(=O)Nc1ccccc1-c1nc2ccccc2[nH]1	MPTP inh 72 (no result: ADAM17 inh, rCAG RNA binder, proKLK7 act, ADAM10 inh) | Rh123 counter 69
CCCCCCCCCC(=O)O	none
CCOC(=O)[C@]12CCCC=C1N(CCCOC)C(=O)[C@@H]2CC(=O)NCCCCc1ccccc1	none (no result: DSG3 Ab inh, MPTP inh)
Cc1cccc(NC(=O)Nc2nc3ncccn3c2-c2ccc(F)cc2)c1	none (no result: DSG3 Ab inh, MPTP inh)
O=C1C=C(OCCF)CC(c2ccccc2C(F)(F)F)O1 (centres undefined)	none (no result: DSG3 Ab inh)
COc1ccc(CCNc2ncnc3sccc23)cc1OC	MPTP inh 95 | Rh123 counter 80
Cc1cccc(Oc2cnn(C(C)(C)C)c(=O)c2Cl)c1	MPTP inh 62 | Rh123 counter 45
